Test systems include SR leukemia; RPMI-8226 leukemia; OVCAR-8 ovarian; OVCAR-5 ovarian; OVCAR-4 ovarian; SK-OV-3 ovarian; IGROV1 ovarian; OVCAR-3 ovarian; HS 578T breast; NCI/ADR-RES ovarian; T-47D breast; BT-549 breast; MDA-MB-435 melanoma; SW-620 colon; MCF7 breast; HCT-116 colon; HCC-2998 colon; KM12 colon; MDA-MB-468 breast.
Assay in all cases: NCI-60 one-dose screen, 48 h (100 = growth as untreated, 0 = no growth, -100 = all killed)
What all share (conditions): 10 µM unless noted

Our source for the growth values is PubChem BioAssay (NCI).

This is part of a sample that, as a whole, favours compounds with a hit. Of some 83,000 tested, about 20% had one in any assay.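 Single-dose data. Exposure time 48 hours. Values below 10 considered active.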 Values without a mark were called inactive. The source made the active and inactive calls.

As for `Cc1ccc(Cc2cnc(NC(=O)c3ccc(/C=C4\SC(=S)N(C)C4=O)cc3)s2)cc1`, the growth in the assay with SR leukemia is 30%; in the assay on RPMI-8226 leukemia, 31.4%; in the assay with OVCAR-8 ovarian, 35.3%; in the assay on OVCAR-5 ovarian, 34.3%; with OVCAR-4 ovarian it was 48.2%; with SK-OV-3 ovarian it was 29.3%. Further, the growth with IGROV1 ovarian was 33%; with OVCAR-3 ovarian it was 3.26% (active); in the assay with HS 578T breast it was 39.2%; in the assay on NCI/ADR-RES ovarian it was -28.5% (active); with T-47D breast, 23.9%; in the assay on BT-549 breast, 37.9%. For the same compound, the growth in the assay on MDA-MB-435 melanoma is -18.7% (active); with SW-620 colon, 35.8%; with MCF7 breast, 19.6%; in the assay on HCT-116 colon it was 22.7%; in the assay with HCC-2998 colon it was 41.1%; in the assay with KM12 colon, 11.2%. In addition, the growth in the assay with MDA-MB-468 breast is 4.76% (active).
For `CCCCSc1nc(NCCc2c[nH]c3ccccc23)c(C#N)c(-c2ccc(OC)cc2)n1`, the growth is 5.98% (active) with SR leukemia; 30.7% in the assay on RPMI-8226 leukemia; 79.2% with OVCAR-8 ovarian; 87% in the assay with OVCAR-5 ovarian; 67.2% with OVCAR-4 ovarian; 83.7% in the assay with SK-OV-3 ovarian. In addition, the growth in the assay with IGROV1 ovarian was 102%; with OVCAR-3 ovarian, 83.6%; in the assay on HS 578T breast, 47%; with NCI/ADR-RES ovarian it was 51.7%; in the assay on T-47D breast it was 30.7%; in the assay with BT-549 breast, 99.4%. Moreover, the growth is 72.2% in the assay on MDA-MB-435 melanoma; 52.8% with SW-620 colon; 17.7% with MCF7 breast; 21.4% in the assay on HCT-116 colon; 49.2% with HCC-2998 colon; 36.2% with KM12 colon. Also, the growth with MDA-MB-468 breast is 51.1%.
`C=C1CCC2C3(C)COC(c4ccco4)OC3CCC2(C)C1CC(Sc1ccccc1)C1=CCOC1=O` (stereo unspecified): the growth in the assay with SR leukemia was 17.1%; in the assay on RPMI-8226 leukemia, 3.83% (active); in the assay on OVCAR-8 ovarian it was 4.17% (active); in the assay with OVCAR-5 ovarian, 60.9%; in the assay with OVCAR-4 ovarian, 70.2%; with SK-OV-3 ovarian it was 141%. In addition, the growth was 69.2% in the assay with IGROV1 ovarian; 37% in the assay with OVCAR-3 ovarian; 114% in the assay with HS 578T breast; -17.6% (active) with NCI/ADR-RES ovarian; 77.3% with T-47D breast; 5.74% (active) in the assay with BT-549 breast. The growth in the assay with MDA-MB-435 melanoma was 54.1%; in the assay with SW-620 colon, 34.8%; in the assay with MCF7 breast, 23.1%; in the assay on HCT-116 colon, 12%; in the assay with HCC-2998 colon, 57%; in the assay on KM12 colon, 71.9%. Also, the growth in the assay with MDA-MB-468 breast was 17%.
With `CC1[C@H]2[C@H](C[C@H]3[C@@H]4CC=C5c6sc(Nc7ccccc7F)nc6CC[C@]5(C)[C@H]4CC[C@@]32C)O[C@]12CC[C@@H](C)CO2` (stereo partly specified), the growth in the assay with SR leukemia is 4.49% (active); with RPMI-8226 leukemia, -16.2% (active); in the assay on OVCAR-8 ovarian it was -83.4% (active); in the assay with OVCAR-5 ovarian, -67.1% (active); in the assay with OVCAR-4 ovarian it was -42.9% (active); with SK-OV-3 ovarian it was -19.5% (active). Also, the growth in the assay with IGROV1 ovarian is -37.6% (active); in the assay on OVCAR-3 ovarian it was -74.3% (active); in the assay on HS 578T breast, -16.1% (active); in the assay with NCI/ADR-RES ovarian, -33.9% (active); with T-47D breast, -60.2% (active); with BT-549 breast, 55.2%. In addition, the growth with MDA-MB-435 melanoma was -83.5% (active); with SW-620 colon, -75.4% (active); in the assay with MCF7 breast, -66.8% (active); in the assay with HCT-116 colon, -94.3% (active); with HCC-2998 colon, -82.1% (active); with KM12 colon, -90.7% (active).
As for `COc1cc(C2CC(c3cc(OC)c(OC)c(OC)c3)=NN2C(C)=O)ccc1OCc1ccc(F)cc1` (stereo unspecified), the growth with SR leukemia was 39.7%; in the assay with RPMI-8226 leukemia, 36.6%; in the assay with OVCAR-8 ovarian, 61.9%; in the assay on OVCAR-5 ovarian, 57.8%; in the assay with OVCAR-4 ovarian, 42.1%; in the assay with SK-OV-3 ovarian it was 80.1%. In addition, the growth in the assay on IGROV1 ovarian was 45.8%; in the assay with OVCAR-3 ovarian, 70.3%; in the assay with HS 578T breast, 58.8%; in the assay with NCI/ADR-RES ovarian it was 60.6%; in the assay with T-47D breast it was 24.8%; in the assay with BT-549 breast, 44.9%. Also, the growth with MDA-MB-435 melanoma is 62.5%; with SW-620 colon, 58.5%; in the assay on MCF7 breast it was 34.7%; in the assay on HCT-116 colon it was 31.5%; in the assay with HCC-2998 colon it was 86%; in the assay with KM12 colon, 57.1%. Also, the growth with MDA-MB-468 breast was 47.1%.
Regarding `Cc1ccc(NCC(=O)Cn2cc(COc3ccc(C=Nc4cnc5ccccc5c4)cc3)nn2)cc1`, the growth is 103% in the assay on SR leukemia; 110% in the assay with RPMI-8226 leukemia; 103% in the assay on OVCAR-8 ovarian; 107% in the assay on OVCAR-5 ovarian; 113% with OVCAR-4 ovarian; 98.4% in the assay with SK-OV-3 ovarian. Further, the growth in the assay with IGROV1 ovarian is 112%; with OVCAR-3 ovarian it was 139%; in the assay with HS 578T breast, 106%; in the assay on NCI/ADR-RES ovarian, 113%; with T-47D breast it was 105%; with BT-549 breast it was 115%. Further, the growth in the assay on MDA-MB-435 melanoma was 113%; with SW-620 colon, 113%; with MCF7 breast, 102%; in the assay with HCT-116 colon it was 110%; in the assay on HCC-2998 colon it was 101%; in the assay on KM12 colon, 105%. Besides, the growth with MDA-MB-468 breast is 100%.
Consider `O=C(O)Cn1c(O)c(/C=C2/C=c3cc4c(cc3=NC2=O)OCCO4)sc1=S`, for which the growth was 89.2% in the assay on SR leukemia; 98.2% in the assay on RPMI-8226 leukemia; 110% in the assay with OVCAR-8 ovarian; 112% in the assay with OVCAR-5 ovarian; 109% in the assay with OVCAR-4 ovarian; 129% in the assay on SK-OV-3 ovarian. Besides, the growth is 114% in the assay on IGROV1 ovarian; 110% with OVCAR-3 ovarian; 107% in the assay on HS 578T breast; 103% with NCI/ADR-RES ovarian; 104% in the assay on T-47D breast; 104% with BT-549 breast. For the same compound, the growth was 102% with MDA-MB-435 melanoma; 113% in the assay with SW-620 colon; 86.3% in the assay on MCF7 breast; 103% in the assay with HCT-116 colon; 109% with HCC-2998 colon; 104% in the assay on KM12 colon. Besides, the growth in the assay with MDA-MB-468 breast is 111%.
In the case of `C=C1CC[C@@H]2[C@]3(C)COC(c4ccco4)O[C@@H]3CC[C@@]2(C)[C@@H]1C/C=C1/C(=O)OCC1OC(C)=O` (stereo partly specified), the growth is -21% (active) with SR leukemia; -30.9% (active) with RPMI-8226 leukemia; -8.73% (active) with OVCAR-8 ovarian; 35.8% in the assay on OVCAR-5 ovarian; 48.2% in the assay on OVCAR-4 ovarian; 105% in the assay with SK-OV-3 ovarian. The growth in the assay on IGROV1 ovarian was 9.51% (active); with OVCAR-3 ovarian, -28.9% (active); in the assay with HS 578T breast, 66.8%; in the assay with NCI/ADR-RES ovarian, 8.21% (active); in the assay with T-47D breast it was 45.5%; in the assay with BT-549 breast it was -4.43% (active). The growth with MDA-MB-435 melanoma was 31.9%; with SW-620 colon it was -8.09% (active); in the assay with MCF7 breast, 13.4%; with HCT-116 colon, -52% (active); in the assay with HCC-2998 colon, 31.8%; with KM12 colon it was 52.4%. In addition, in the assay on MDA-MB-468 breast, the growth was -2.37% (active).
